Mtb hypoxia rep – reduces hypoxia-regulated biosensor signal in M. tuberculosis. M. tuberculosis hypoxia-regulated fluorescent reporter, fluorescence. fluorescence inhibition, % (test concentration not listed). hit rate 0.1% among 300,000. AID 1159583; in the data active = fluorescence inhibition mostly above about 23%, no sharp cut-off; inactive = mostly below about 17%
GDH-TPI counter-1 – GDH-TPI coupled enzyme inhibition counter-screen | GDH-TPI coupled enzyme counterscreen, NADH absorbance | inhibition, % at 4.8 µM | hit rate 1.2% among 360,000; in the data active = inhibition above about 30%;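 also: 0% = DMSO wells and 100% = wells lacking the enzyme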
Y pestis TopoI – blocks Yersinia pestis topoisomerase I activity; Y. pestis Topo-I cleavage product accumulation, plate reader; activity, % at 10 µM; hit rate 0.064% among 360,000; AID 504884; in the data active = activity above about 50%, passing the limit was not always enough
PrP 5UTR inh – suppresses PrP 5' UTR mRNA reporter expression; cell-based PrP 5' UTR mRNA reporter, plate reader; inhibition, % (concentration not given with the values); hit rate 0.35% among 340,000; AID 488862; in the data active = inhibition above about 52%; also: 0 = median of the neutral control wells
PrPC surface inh – inhibitors of human cell surface prion protein PrPC; P04156; TR-FRET read-out; inhibition, % at 13.8 µM; hit rate 0.43% among 370,000; AID 720596; in the data active = inhibition above about 24%; also: 0% = median of the test wells and 100% = reference compound wells
FBA Mtb inh – Mtb fructose-bisphosphate aldolase inhibition; P9WQA3; purified M. tuberculosis FBA, fluorescence read-out; inhibition, % at 1 µM; hit rate 2.3% among 360,000; AID 588726;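 also: 0% = vehicle and 100% = reference inhibitor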
Target sequence (P9WQA3 whole entry, looked up): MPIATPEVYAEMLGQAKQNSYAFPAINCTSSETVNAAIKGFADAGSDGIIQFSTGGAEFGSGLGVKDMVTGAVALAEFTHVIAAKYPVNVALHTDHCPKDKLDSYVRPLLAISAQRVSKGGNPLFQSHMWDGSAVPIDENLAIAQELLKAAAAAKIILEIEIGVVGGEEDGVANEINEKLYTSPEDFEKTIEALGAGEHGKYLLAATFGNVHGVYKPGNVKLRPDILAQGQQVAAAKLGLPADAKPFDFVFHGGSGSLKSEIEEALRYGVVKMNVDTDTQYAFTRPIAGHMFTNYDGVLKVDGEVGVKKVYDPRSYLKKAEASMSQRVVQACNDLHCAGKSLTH
Mtb FBA confirm – Mtb FBA inhibition, confirmed. shares compounds with FBA Mtb inh. purified M. tuberculosis FBA, fluorescence read-out. inhibition, % at 1 µM. hit rate 78% among 5,600. AID 651616;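 also: 0% = vehicle wells and 100% = reference inhibitor wells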
GDH-TPI counter-2 – GDH-TPI inhibition counter-screen for FBA inhibitors. GDH-TPI coupled enzyme counterscreen, fluorescence. hit rate 81% among 5,600. shares compounds with FBA Mtb inh. inhibition, % at 1 µM. AID 652141; in the data active = inhibition above about 10%
The depositor's hits bear a star; . = no result shown; + = active, no number. Shown are actives, neighbours in structure and some others; about 3.8% of the full set was active somewhere. Rule as the data show it, unless noted: active = inhibition above about 27%; inactive = the rest.

SMILES	Mtb hypoxia rep	GDH-TPI counter-1	Y pestis TopoI	PrP 5UTR inh	PrPC surface inh	FBA Mtb inh	Mtb FBA confirm	GDH-TPI counter-2
O=C(Nc1cccc2ccccc12)N1CCN(c2ncccn2)CC1	12	7	-8	-3	10	50*	+	+
CCn1cc(/C=C(\NC(=O)c2ccccc2OC)C(=O)NCCCn2ccnc2)c2ccccc21	6	25	5	-18	-4	-5	.	.
COc1cccc(C=Nc2ccccc2C(=O)Nc2nccs2)c1OC	.	6	11	-23	0	68*	156*	126*
CCOc1ccc(-c2cc(N)n(S(=O)(=O)c3ccc(OC)c(OC)c3)n2)cc1	-11	-2	16	-27	12	1	.	.
COc1cc(C=NNC(=S)NCCc2ccccc2)cc(OC)c1OC	-1	.	.	.	.	.	.	.
Cc1cc(OCC(=O)NCCCn2ccnc2)c2c(C)c(C)c(=O)oc2c1	-9	4	-1	-8	-4	76*	38*	29*
COc1ccc(CC(=O)NCc2ccccc2)cc1	15	-6	-6	-28	11	-1	.	.
Cc1ccc2nc(-c3ccsc3)c(NC3CCCC3)n2c1	.	9	3	-20	-3	28*	18	14*
OCCNc1nc(-c2ccccc2)c2ccccc2n1	.	17	3	-2	-6	52*	171*	148*
O=c1c(-c2ccc3c(c2)OCCO3)coc2c(CN3CCOCC3)c(O)ccc12	7	8	8	-34	5	14	.	.
COc1ccc2oc(-c3ccccc3)c(C(=O)N3CCOCC3)c2c1	.	11	3	8	-8	40*	72*	48*
COc1ccc(OC)c(/C=C/C(=O)Oc2ccc(C(C)=O)cc2)c1	18	11	34	-22	1	33*	132*	107*
O=C(Nc1nnc(-c2ccccn2)o1)c1cccc(Cl)c1	-5	13	5	-13	-7	-3	.	.
O=S(=O)(Nc1ccc(-c2cn3cccnc3n2)cc1)c1ccccc1	6	16	5	-6	1	64*	10	-7
COC(=O)c1ccc(C)c(NC(=O)CCNC(=O)c2ccc([N+](=O)[O-])cc2)c1	4	3	-11	-25	-16	0	.	.
Cc1c(OCC(=O)N[C@@H](CSCc2ccccc2)C(=O)O)ccc2c3c(c(=O)oc12)CCC3	.	8	8	-38	-1	2	.	.
CC(OC(=O)c1cc(S(=O)(=O)N2CCOCC2)ccc1F)C(=O)NC1CCCCC1C (stereo unspecified)	-4	6	1	-2	2	30*	35*	27*
COC(=O)c1ccc(C2C(C#N)=C(C)NC3=C2C(=O)CC(C)(C)C3)cc1 (stereo unspecified)	-82	13	-10	3	0	75*	82*	52*
COC(=O)c1cc(Br)c(=O)n(-c2ccccn2)c1	.	4	-2	9	7	2	.	.
CN=c1scc(-c2ccc(F)cc2)n1N=Cc1ccc(O)c(O)c1	3	.	.	.	.	.	.	.
CCN(C(=O)c1cc2c(=O)n3ccccc3nc2s1)C1CCCCC1	18	7	28	-29	-16	72*	56*	32*
Cc1ccc2cc3cc(C(=O)NC4CCCCC4)oc3nc2c1	5	14	-1	-37	3	39*	+	+
CC(Oc1cc2oc(=O)c3c(c2cc1Cl)CCC3)C(=O)NCCCN1CCCC1=O (stereo unspecified)	3	17	2	6	-2	8	.	.
O=C(CCS(=O)(=O)c1ccccc1)Nc1cccc(-c2nc3ccccc3s2)c1	-1	-1	9	-101	-2	0	.	.
Cc1ccc(Cc2c(-c3ccc(C)cc3)nc3ccc(Br)cn23)cc1	.	-7	3	.	20	0	.	.
COc1ccccc1-c1oc2ccccc2c1C#CCCO	15	20	15	-5	1	65*	7	4
O=C(O)c1ccccc1-c1ccccc1C(=O)Nc1ccc2c(c1)oc(=O)c1ccccc12	.	30	1	.	3	34*	2	-3
CCC(C)Sc1ccc(C2N[C@@](Cc3ccccc3)(C(=O)OC)C3C(=O)N(C)C(=O)C23)cc1 (stereo partly specified)	6	.	.	.	.	.	.	.
C#CCOCCOCCOCCNc1nc(N2CCN(C(=O)CCCCCCCCCCNC(=O)Cn3cc(CC(C)O)nn3)CC2)nc(N2CCN(C(=O)CCCCCCCCCCNC(=O)C(CCC(=O)O)n3cc(CCCCCN)nn3)CC2)n1 (stereo unspecified)	13	.	.	.	.	.	.	.
